Source: PubChem BioAssay (National Center for Advancing Translational Sciences (NCATS))
Rows were chosen to be rich in hits. Some 3.8% of all compounds tested hit in one or more screens of this group.
ATXN2 expr inh – inhibitors of ATXN2 expression; HEK-293 ATXN2-luciferase reporter, luminescence, 24 h; Potency, µM (series often up to 57 µM), for the others: at the highest dose activity change, negative = inhibition, hits mostly inhibitors; 360,000 tested, 0.72% active; AID 1745845; also: % is scaled to controls: 0 for no effect and ±100 for the full control effect; nearly all actives have a fitted effect of over 55% in size
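ATXN2-luciferase reporter cells (luciferase flanked by upstream and downstream ATXN2 gene portions) were treated 24 h at 37 °C with compounds at up to 57 uM. SteadyGlo luminescence gave expression; GF-AFC fluorescence gave viability.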
TGFb inhibitor – inhibitors of TGF-b signaling. AID 588855. 410,000 tested, 1.2% active. Potency, µM (doses to about 46.1 µM), without a hit: at the top dose activity, negative = inhibition, usual class: inhibitors. HepG2 CAGA-GFP TGF-b/SMAD3 reporter, GFP fluorescence, 18 h; TGF-beta stimulated, 500 pg/mL final; also: % is scaled to controls: 0 for no effect and ±100 for the full control effect; nearly all actives have a fitted effect of over 65% in size
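Inhibition of TGF-beta-driven CAGA-GFP reporter expression in HEPG2 cells is measured by cellular GFP fluorescence after 18 h stimulation with 500 pg/mL recombinant TGF-beta in 1% FBS medium at 37 degrees C.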
HepG2 tox – kills HepG2 cells in TGF-b inhibitor counter-screen | 410,000 tested, 0.76% active | HepG2 CAGA-GFP viability, ATP luminescence, 18 h | Potency, µM (titrated, usually from 46.1 µM), for the others: top-dose activity change, negative = cytotoxicity, actives largely listed as cytotoxic
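HepG2 CAGA-GFP cells (1000/well, DMEM with 1% FBS) received compound, then TGF-beta at 500 pg/mL final, and were incubated 18 hours at 37 degrees C. Viability was read by CellTiter-Glo luminescence. Media-only wells were set as complete cell-killing and DMSO as no toxicity.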
Nrf2 block – Nrf2 pathway inhibition | 360,000 tested, 2.1% active | Potency, µM (series often up to 46 µM), for the others: at the highest dose activity change, negative = inhibition, actives largely listed as inhibitors | A549 ARE-Fluc reporter, luciferase luminescence, 18-24 h | AID 504444; also: % is scaled to controls: 0 for no effect and ±100 for the full control effect; nearly all actives have a fitted effect of over 60% in size
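Nrf2 activity is the BugLite luminescence, read 15 min after reagent at room temperature, following CellTiter-Fluor cytotoxicity readout (30 min, 37C). Compound titrations were applied for 18-24 h to 5000 A549 ARE_Fluc cells/well in 5% FBS OPTI-MEM.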
A549 viability – counter-screen for Nrf2 inhibitors: cytotoxicity in A549 cells; 390,000 tested, 0.16% active; AID 504648; Potency, µM (series often up to 46 µM), inactives show at the highest dose activity change, negative = cytotoxicity, actives largely listed as inhibitors; A549 ARE-Fluc cells, CellTiter-Fluor viability, 18-24 h; also: % is scaled to controls: 0 for no effect and ±100 for the full control effect
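A549 ARE_Fluc cells in 5% FBS OPTI-MEM were exposed to compounds in concentration-response for 18-24 h at 37 deg C. Viability was read by CellTiter-Fluor fluorescence (Ex 405/Em 525) after 30 min, before the luciferase read.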
S2 tox – reduces viability in counter-screen for ATXN expression inhibitors | S2 cells (HEK-293 line with an ATXN2-luciferase reporter) viability, CellTiter-Fluor protease fluorescence, 24 h | Potency, µM (highest dose often 56.7 µM), most hits filed as cytotoxic | 400,000 tested, 0.49% active | AID 651635; also: nearly all actives have a fitted effect of over 40% in size
* = called active by the depositor; i = inactive; ? = inconclusive; · = no result shown; ! = not active in a repeat; [ ] = remark or other dose. Calls follow the shape of the dose curve; as a rule, active = well fitted curve in the direction sought with a large enough effect; inconclusive = small, poorly fitted or top-dose-only effect, or another doubt; inactive = no such curve, though single readings can be large; an effect the other way counts as inactive or inconclusive. Potency is read from the fitted curve at half-maximal effect.

SMILES | ATXN2 expr inh | TGFb inhibitor | HepG2 tox | Nrf2 block | A549 viability | S2 tox
COc1ccccc1-n1c(-c2ccccc2)c[nH]c1=S | -21% | -8% | -10% | -1% | 13% | ?
O=C(NCC1CCCO1)c1ccc([N+](=O)[O-])o1 (centres undefined) | 0% | 13µM* | -30% | 0% | -7% | ?
CCCN(CCC)C(=O)CSc1nc2n[nH]c(C)c2c(=N)n1-c1ccc(OC)cc1 | -11% | -9% | -3% | 18µM* | ? | i
O=C(CSc1nc(-c2ccccc2)[nH]c1-c1ccccc1)Nc1ccc2c(c1)OCO2 | 20µM* | 11µM* | -47% | ? | -28% | ?
CC(C)CN(CCC(=O)O)CC(C)C | · | -15% | -3% | 6% | -10% | ·
Cc1cccc(OCCCCn2c(C3CC(=O)N(c4ccc(C)cc4C)C3)nc3ccccc32)c1 (centres undefined) | ? | 10µM* | -109% | ? | ? | ?
O=C1c2ccccc2C(c2nnnn2Cc2ccccc2)N1Cc1cccs1 (centres undefined) | 3% | · | · | · | · | i
S=C(NCc1cccs1)Nc1cc(Cl)cc(Cl)c1 | ? | 22µM* | -48% | ? | ? | ?
NC(=O)c1cc2ccccc2o/c1=N\NC(=O)c1ccccc1O | -1% | -1% | -5% | 8.2µM* | -10% | i
CCOc1cc(/C=N\NC(=O)c2ccc(NC(=O)CC)cc2)ccc1OC(=O)c1ccccc1 | 20µM* | 0% | -2% | -19% | -27% | ?
CC(C)C[C@H](N)c1nnc(S(=O)(=O)Cc2cccc(F)c2)o1 | ? | 18µM* | -90% | ? | -26% | ·
CCCN(CCC)CCCNC(=O)Cn1ncc2c3ccccc3n(Cc3ccccc3F)c2c1=O | ? | -16% | -22% | ? | -11% | 14µM*
COc1ccc(NC(=O)[C@@H]2CC=C[C@@H]3CCN(Cc4ccccc4)C(=O)[C@@H]32)cc1 | -2% | ? | 8% | 12% | -9% | i
COc1ccc(/C=C/C(=O)c2ccc3c4c(cccc24)CC3)cc1 | ? | -12% | -61% | ? | 11% | i
CC(C)=C[C@@H]1C[C@H](C)[C@H]2CC[C@H](C)c3c(O)c(O)c(C)c1c32 | -1% | -10% | -42% | -14% | 6% | i
O=C1/C(=C/c2ccccc2)CN(C(=O)CCN2CCOCC2)C/C1=C\c1ccccc1 | 27µM* | 2.2µM* | 16µM* | ? | ? | 21µM*
Cc1ccc(C(=O)NCC(=O)O)o1 | 4% | -1% | -3% | 1% | -5% | ?
Cc1cc(/C=C2/C(=N)N3C(=NC2=O)SN=C3S(C)(=O)=O)c(C)n1-c1ccc(F)cc1 | · | -2% | -1% | 18% | ? | ?
Cc1ccc(CCNC(=O)c2cc3c(-c4ccccc4F)nn(C)c3s2)cc1 | 0% | -9% | -20% | ? | 0% | i
Clc1ccc2c(NCc3cccs3)ncnc2c1 | · | -8% | -3% | 16µM* | -4% | i
CCN(CC)S(=O)(=O)c1cccc(NC(=O)COC(=O)C2COc3ccccc3O2)c1 (centres undefined) | -8% | -4% | 16% | 12% | -4% | i
Cc1cc(C)nc(SCC(=O)c2ccc(O)c(O)c2)n1 | 8% | 1% | -11% | 22% | 3% | i
CN1C/C(=C/c2ccccc2[N+](=O)[O-])C(=O)/C(=C\c2ccccc2[N+](=O)[O-])C1 | ? | 3.2µM* | -32% | 27% | ? | ·
CS(=O)(=O)N1CCc2cc(C(=O)NCc3ccccc3)ccc21 | 8% | ? | 5% | 9% | 4% | i
COc1cccc(NS(=O)(=O)c2ccc3c(c2)n(C)c(=O)n3C)c1 | ? | -4% | -22% | ? | -1% | ?
SMILES | ATXN2 expr inh | TGFb inhibitor | HepG2 tox | Nrf2 block | A549 viability | S2 tox
CC1CNCCN1S(=O)(=O)c1cccc2cnccc12 (centres undefined) | -12% | -21% | -32% | 18µM* | -7% | i
COC(=O)c1ccc2nc(-c3ccc(OC)c(OC)c3)c(Cc3cccc(F)c3)n2c1 | -22% | · | · | · | · | ?
Cc1ccc(S(=O)(=O)/N=C(\N)Nc2nc(C)c3ccc(C)cc3n2)cc1 | 3% | -15% | -11% | 8.2µM* | -7%[1.84 µM] | i
CN(c1ccccc1)S(=O)(=O)c1ccc(C(=O)Nc2nnc(-c3ccc(F)cc3)o2)cc1 | ? | 0% | -41% | 23µM* | -15% | i
COc1ccc2c(c1)-c1nc(-n3ncc(C(=O)NC[C@@H]4CCCN5CCCC[C@H]45)c3C)ncc1CC2 | · | · | · | · | · | 25µM*
COC(=O)c1cc(=O)n(CCc2ccccc2F)c(=Nc2ccc(F)c(Cl)c2)s1 | 27µM* | ? | -93% | ? | -12% | ·
O=C1NC[C@H](CCCCN2C[C@H](Cc3ccccc3)N(Cc3ccccc3)C(=O)C2=O)N(CCc2ccccc2)C1=O | -1% | · | · | · | · | i
Cc1ccc(NC(=O)CSCC(=O)NCCc2ccccc2)c(C)c1 | · | 6% | 4% | 6% | -3% | i
O=C(C1CCCN(S(=O)(=O)c2ccc(Br)s2)C1)N1CCN(c2ccccc2)CC1 (centres undefined) | -39% | ? | -6% | 16µM* | -16% | ?
COC(=O)COc1ccc(Oc2nc(NC(C)(C)C)nc(N(C)C)n2)nn1 | · | -3% | 1% | 7% | 1% | ·
O=C(COc1ccc(F)cc1)Nc1ccccc1C(=O)OCc1cc(=O)n2ccsc2n1 | 14% | -1% | 2% | · | 0% | i
O=C(CCNS(=O)(=O)c1ccc2c(c1)CCCC(=O)N2)Nc1cccc(Cl)c1 | -14% | -5% | -1% | -30% | 5% | i
CCOCc1nc(N)nc(N)c1-c1cccc(Cl)c1 | · | 0% | 11µM* | · | · | i
COC(=O)c1ccccc1C(=O)N(c1ccccc1)c1ccccc1 | -24% | -3% | -25% | -5% | -11% | i
